Data reported in the antibiotic and cytotoxicity screens of Wong et al. (2023).
About 3,300 (8.5%) of roughly 39,000 compounds were called active. The sample as a whole holds a higher share of actives than the screen did.

test system: HepG2; assay: cytotoxicity call (relative viability < 0.9); conditions: 10 µM

Row | SMILES | cytotoxicity call
1 | C[C@@H]1CN([C@@H](C)CO)S(=O)(=O)c2ccc(-c3cncnc3)cc2O[C@H]1CN(C)C(=O)Cc1ccccc1 | inactive
2 | C[C@H](CO)N1C[C@H](C)[C@H](CN(C)Cc2ccc(Oc3ccccc3)cc2)Oc2ccc(NC(=O)Nc3ccc(F)cc3)cc2C1=O | active
3 | C[C@H](CO)N1C[C@H](C)[C@H](CN(C)Cc2ccc(C(F)(F)F)cc2)Oc2c(NC(=O)Nc3ccc(C(F)(F)F)cc3)cccc2C1=O | inactive
4 | C[C@@H]1CN([C@H](C)CO)C(=O)Cc2cc(NC(=O)Nc3ccc(C(F)(F)F)cc3)ccc2O[C@H]1CN(C)C(=O)NC1CCCCC1 | inactive
5 | COCC#Cc1ccc2c(c1)O[C@H](CN(C)S(=O)(=O)c1ccc(OC)cc1)[C@H](C)CN([C@H](C)CO)S2(=O)=O | inactive
6 | C[C@@H]1CCCCO[C@@H](CN(C)C(=O)Cc2ccccc2)[C@H](C)CN([C@@H](C)CO)C(=O)c2cc(NC(=O)Nc3ccccc3)ccc2O1 | inactive
7 | N=C(N)NCCCCNC(=N)N.O=S(=O)(O)O | inactive
8 | Cc1cn(CCC#N)c2ccccc12 | inactive
9 | C[C@H]1CN([C@@H](C)CO)S(=O)(=O)c2ccc(C#Cc3cccc(F)c3)cc2O[C@@H]1CN(C)S(=O)(=O)c1ccccc1F | inactive
10 | O=c1c(O)c(-c2ccccc2)oc2cccc(O)c12 | inactive
11 | C[C@@H]1CN([C@@H](C)CO)C(=O)Cc2cc(NC(=O)Nc3cccc4ccccc34)ccc2O[C@H]1CN(C)S(=O)(=O)c1cccs1 | inactive
12 | COc1ccc(S(=O)(=O)N[C@@H]2C=C[C@H](CC(=O)NCCc3ccncc3)O[C@H]2CO)cc1 | inactive
13 | C[C@H]1CCCCO[C@@H](CN(C)CC2CCCCC2)[C@@H](C)CN([C@@H](C)CO)C(=O)c2cc(NC(=O)CCCN(C)C)ccc2O1 | active
14 | C[C@H](CO)N1C[C@H](C)[C@H](CN(C)Cc2ccc(C(F)(F)F)cc2)Oc2ccc(NC(=O)Nc3ccc(F)cc3)cc2C1=O | inactive
15 | Cc1noc(C)c1NC(=O)N(C)C[C@H]1Oc2ccc(NC(=O)NC(C)C)cc2CC(=O)N([C@@H](C)CO)C[C@H]1C | inactive
16 | C[C@H](CO)N1C[C@H](C)[C@H](CN(C)C(=O)Nc2ccccc2)OCCCC[C@H](C)Oc2ccc(NS(=O)(=O)c3cccs3)cc2C1=O | inactive
17 | C[C@@H]1CCCCO[C@@H](CN(C)S(=O)(=O)c2cccs2)[C@@H](C)CN([C@H](C)CO)C(=O)c2cc(NC(=O)CCCCCC(=O)Nc3ccccc3N)ccc2O1 | inactive
18 | C[C@@H]1CN([C@H](C)CO)C(=O)c2cccc(NC(=O)c3cnccn3)c2O[C@@H]1CN(C)C(=O)NC1CCCCC1 | inactive
19 | C[C@@H]1CN([C@H](C)CO)C(=O)c2cccc(NC(=O)Nc3ccc(F)cc3)c2O[C@H]1CN(C)Cc1ccc(C(F)(F)F)cc1 | inactive

Row | SMILES | cytotoxicity call
20 | C[C@H]1CN([C@@H](C)CO)C(=O)c2cccc(NC(=O)c3ccncc3)c2O[C@@H]1CN(C)S(=O)(=O)c1ccc(F)cc1 | inactive
21 | C[C@H](CO)N1C[C@H](C)[C@H](CN(C)C(=O)Nc2ccc(C(F)(F)F)cc2)Oc2c(NC(=O)C3CCCCC3)cccc2C1=O | active
22 | C[C@H]1CN([C@@H](C)CO)C(=O)Cc2cc(NC(=O)Nc3ccc(C(F)(F)F)cc3)ccc2O[C@H]1CN(C)Cc1ccc2c(c1)OCO2 | inactive
23 | Cl.Nc1ccn(C2OC(CO)C(O)C2(F)F)c(=O)n1 (stereo not drawn) | active
24 | COc1ccc(OC)c(S(=O)(=O)N2[C@@H]3CC[C@@H](C3)[C@H]2c2nc3cccc(OCc4ccc(F)cc4)c3[nH]2)c1 | inactive
25 | COc1ccc2c3c([nH]c2c1)[C@@H](CO)N(CC1CCCCC1)C[C@]13CCN(CC1)C(=O)NC1CCCC1 | inactive
26 | O=C1CCC(C(=O)N2CSCC2C(=O)O)N1 (stereo not drawn) | active
27 | C[C@H](CO)N1C[C@H](C)[C@H](CN(C)C(=O)C2CCOCC2)Oc2cc(-c3ccc(F)cc3)ccc2S1(=O)=O | inactive
28 | O=C(/C=C/c1ccccc1)c1ccc(O[C@@H]2O[C@H](CO)[C@@H](O)[C@H](O)[C@H]2O)cc1O | inactive
29 | Cc1noc(C)c1S(=O)(=O)N(C)C[C@@H]1Oc2c(NS(=O)(=O)c3cn(C)cn3)cccc2C(=O)N([C@H](C)CO)C[C@@H]1C | inactive
30 | C[C@@H]1CN([C@@H](C)CO)C(=O)c2cccc(NC(=O)c3ccncc3)c2O[C@@H]1CN(C)Cc1ccc(Oc2ccccc2)cc1 | inactive
31 | C[C@@H]1CCCCO[C@@H](CN(C)C(=O)Nc2ccc(F)cc2)[C@H](C)CN([C@@H](C)CO)C(=O)c2cc(NS(=O)(=O)c3ccc(Cl)cc3)ccc2O1 | inactive
32 | COc1ccc(-c2nc(-c3ccc(C)cc3C)cs2)cc1 | inactive
33 | COc1ccc(NC(=O)N(C)C[C@H]2OCCCC[C@@H](C)Oc3ccc(NC(=O)Nc4ccccc4)cc3C(=O)N([C@H](C)CO)C[C@@H]2C)cc1 | active
34 | CNC[C@H]1Oc2ccc(NC(=O)Cn3cnnn3)cc2CC(=O)N([C@@H](C)CO)C[C@@H]1C | inactive
35 | Cc1ccc(S(=O)(=O)N(C)C[C@@H]2Oc3c(NC(=O)c4ccncc4)cccc3C(=O)N([C@H](C)CO)C[C@H]2C)cc1 | inactive
36 | CC(C)NC(=O)N(C)C[C@@H]1Oc2c(NC(=O)C3CCCCC3)cccc2C(=O)N([C@H](C)CO)C[C@H]1C | inactive
37 | C[C@H]1CN([C@@H](C)CO)C(=O)c2cccc(NC(=O)Nc3cccc4ccccc34)c2O[C@H]1CN(C)Cc1ccc(C(=O)Nc2ccccc2N)cc1 | active
38 | COc1ccc(C(=O)Nc2cccc(CN3C(=O)[C@]4(O[C@H](CC(=O)N5CCC[C@H]5CO)[C@@H]([Si](C)(C)c5ccc(OC)cc5)[C@@H]4C)c4ccccc43)c2)cc1 | inactive
